# Results from PubChem BioAssay AID694 (Emory University Molecular Libraries Screening Center, 2007).
# Hit rate of the full screen: of about 1,300 compounds, about 25 (2%) were called active. The rule behind the calls is not given here. Shown is part of a subset that was picked to be rich in actives.
# Molecular target: Estrogen receptor (Homo sapiens) (UniProt P03372)
# Assay: ERα coactivator peptide binding inhibitors, primary screen, biochemical, LOPAC library, TR-FRET (AID 694);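 note: receptor was agonist-bound with estradiol present during the assay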
# Conditions: TR-FRET ERalpha-coactivator peptide binding, stronger effect = higher value
# Estrogen receptor (Homo sapiens), sequence (P03372 whole entry, looked up): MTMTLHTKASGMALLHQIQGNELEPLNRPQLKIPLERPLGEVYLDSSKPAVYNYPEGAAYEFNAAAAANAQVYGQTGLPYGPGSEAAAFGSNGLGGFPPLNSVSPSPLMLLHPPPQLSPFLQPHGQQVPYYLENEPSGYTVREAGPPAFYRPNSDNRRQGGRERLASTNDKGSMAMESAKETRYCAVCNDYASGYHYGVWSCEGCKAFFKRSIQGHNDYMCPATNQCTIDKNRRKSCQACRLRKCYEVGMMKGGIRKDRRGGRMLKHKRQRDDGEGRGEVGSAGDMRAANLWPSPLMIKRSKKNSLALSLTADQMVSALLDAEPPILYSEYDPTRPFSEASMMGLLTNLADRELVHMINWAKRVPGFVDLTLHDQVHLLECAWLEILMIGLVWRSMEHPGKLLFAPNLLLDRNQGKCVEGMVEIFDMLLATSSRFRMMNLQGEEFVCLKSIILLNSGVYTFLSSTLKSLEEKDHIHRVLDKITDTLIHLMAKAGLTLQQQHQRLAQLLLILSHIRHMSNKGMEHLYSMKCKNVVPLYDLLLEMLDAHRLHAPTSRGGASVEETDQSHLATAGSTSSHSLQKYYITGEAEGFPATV
Structure (SMILES),inhibition (at 45 µM),"inhibition (inhibition, at 15 µM) [%]"
N[C@@H](CC(=O)O)C(=O)O,-5.55% (inactive),-8.89
NC(=S)NCCCC(N)C(=O)O (stereo unspecified),-4.72% (inactive),3.62
CCNC(=O)C1OC(n2cnc3c(NCc4ccccc4)ncnc32)C(O)C1O (stereo unspecified),-1.65% (inactive),1.9
S=C(S)OC1CC2CC1C1CCCC21 (stereo unspecified),-5.42% (inactive),6.45
NC(=NCc1ccc(Cl)c(Cl)c1)NC(=O)c1nc(Cl)c(N)nc1N,2.8% (inactive),-1.44
CC#C[C@]1(O)CC[C@H]2[C@@H]3CCC4=CC(=O)CCC4=C3[C@@H](c3ccc(N(C)C)cc3)C[C@@]21C,4.52% (inactive),1.37
CCOC(=O)c1cnc2c(cnn2CC)c1NN=C(C)C,1.01% (inactive),-4.69
Cc1ccccc1CNc1ncnc2c1ncn2C1OC(CO)C(O)C1O (stereo unspecified),-2.05% (inactive),-1.9
NC(N)=NCCC[C@H](N)C(=O)O,-2.21% (inactive),-4
CN(CCOc1ccc(C[C@H](Nc2ccccc2C(=O)c2ccccc2)C(=O)O)cc1)c1ccccn1,2.05% (inactive),2.17
O=C(O)CCC(NC(=O)c1ccccc1C(=O)O)C(=O)O (stereo unspecified),-0.22% (inactive),0.4
Oc1cc(O)c2c(c1)O[C@H](c1ccc(O)c(O)c1)[C@@H](O)C2,26.6% (inactive),10.3
CC(CCc1ccccc1)NCC(O)c1ccc(O)c(C(N)=O)c1 (stereo unspecified),5.4% (inactive),3.9
CCCCOC(=O)NS(=O)(=O)c1sc(CC(C)C)cc1-c1ccc(Cn2c(CC)nc3c(C)cc(C)nc32)cc1,8.38% (inactive),2.57
N=C(N)c1ccc(OCCCCCOc2ccc(C(=N)N)cc2)cc1 (tested in a mixture with another compound),3.73% (inactive),1.26
Cc1cc(N)c2ccccc2[n+]1CCCCCCCCCCCCCC[n+]1c(C)cc(N)c2ccccc21,73.8% [fluorescence artefact?] (active),65.9
CC(CCc1ccc(O)cc1)NCCc1ccc(O)c(O)c1 (stereo unspecified),-5.5% (inactive),1.1
N=C(N)SCCc1cccc(CCSC(=N)N)c1,-4.03% (inactive),-3.18
NC(N)=N[C@@H](CCC(=O)O)C(=O)O,-1.09% (inactive),5.9
COc1cccc(OC)c1OCCNCC1COc2ccccc2O1 (stereo unspecified),52.7% (inactive),-0.05
CC(=O)[C@H]1CCC2C3CC=C4C[C@@H](OS(=O)(=O)O)CC[C@]4(C)C3CC[C@@]21C (stereo partly specified),0.32% (inactive),0.94
N#CC(=C(\N)Sc1ccccc1N)/C(C#N)=C(/N)Sc1ccccc1N,-6.45% (inactive),-2.12

Structure (SMILES),inhibition (at 45 µM),"inhibition (inhibition, at 15 µM) [%]"
O=[N+]([O-])c1ccc(-c2nc(-c3ccc(F)cc3)c(-c3ccncc3)[nH]2)cc1,-3.67% (inactive),-0.79
OC[C@H]1O[C@@H](n2cnc3c(NC4CCCCC4)ncnc32)[C@H](O)[C@@H]1O,-1.41% (inactive),-1.34
COc1cc(=O)n(C)c2c(OCC(O)C(C)(C)O)cccc12 (stereo unspecified),-4.43% (inactive),3.61
Nc1nc2c(ncn2COC(CO)CO)c(=O)[nH]1,-3.37% (inactive),-1.7
CN(C)C(=O)/N=N/C(=O)N(C)C,-2.24% (inactive),-4.27
NCCCCNS(=O)(=O)c1cccc2c(Cl)cccc12,-24.3% (inactive),2.07
O=C(O)CCCCCC[C@H]1C(=O)NC(=O)N1CC[C@@H](O)C1CCCCC1,4.54% (inactive),37.6
CC(=O)SCC[N+](C)(C)C,0.72% (inactive),-4.29
CC(C)[N+](C)(CCOC(=O)C1c2ccccc2Oc2ccccc21)C(C)C,7.96% (inactive),8.56
COc1cc(C(=O)OCCCN2CCCN(CCCOC(=O)c3cc(OC)c(OC)c(OC)c3)CC2)cc(OC)c1OC,-2.88% (inactive),-1.75
OC(CN1CCN(c2cccc(Cl)c2)CC1)C(c1ccccc1)c1ccccc1 (stereo unspecified),3.01% (inactive),4.55
COC(=O)[C@H]1[C@H]2C[C@H]3c4[nH]c5ccccc5c4CCN3C[C@H]2CC[C@@H]1O,1.18% (inactive),3.29
O=S(=O)(c1cccc2c(I)cccc12)N1CCCNCC1,21.6% (inactive),3.12
CCCCCCCCCCC/C=C\C(C)(C)/C=C\CCCC(=O)O,33.3% (inactive),17.4
COc1ccccc1CNCCCCCCNCCCCCCCCNCCCCCCNCc1ccccc1OC,10.9% (inactive),6.92
COc1cc(/C=C(\C#N)C(=O)c2ccc(O)c(O)c2)cc(I)c1O,28.7% (inactive),13.7
NS(=O)(=O)c1cccc2c1c([N+](=O)[O-])cc1nc(O)c(O)nc12,-0.73% (inactive),-5.25
CCOC(=O)Nc1ccc(NCc2ccc(F)cc2)nc1N,-2.33% (inactive),-0.39
Oc1cc2c(c(Cl)c1O)CCNCC2c1ccccc1 (stereo unspecified),-1.88% (inactive),4.73
CSc1ccc2c(c1)N(CCC1CCCCN1C)c1ccccc1S2 (stereo unspecified),13.6% (inactive),10.5
N=c1c[n+](N2CCOCC2)[n-]o1,3.79% (inactive),4.24
